Experimental data as given in PubChem BioAssay (NCATS).
Records with an inconclusive call do not appear. Where a call stands in place of a potency, no number is given. Unmarked numbers belong to inactive results. Calls of active or inactive are those of the source. The call rests on the fitted dose curve; in most records, active means well fitted curve in the direction sought with a large enough effect; inconclusive means small, poorly fitted or top-dose-only effect, or another doubt; inactive means no such curve, though single readings can be large; an effect the other way counts as inactive or inconclusive.

What was measured:
[1] = molecular target: Cellular tumor antigen p53 (Homo sapiens) (UniProt P04637); assay: Primary qHTS for small molecule compounds that upregulate eGFP-tagged delta133p53alpha (in N-terminal) cells. (AID 2060322); details: NCI-H358 eGFP-delta133p53alpha fluorescence, 24 h; activation: hits give high values; further: nearly all actives have a fitted effect of over 75% in size; further: potency means the concentration at half of the fitted maximal effect; on activation: series mostly up to about 56 µM
Sequence of Cellular tumor antigen p53 (Homo sapiens) (P04637 whole entry, looked up): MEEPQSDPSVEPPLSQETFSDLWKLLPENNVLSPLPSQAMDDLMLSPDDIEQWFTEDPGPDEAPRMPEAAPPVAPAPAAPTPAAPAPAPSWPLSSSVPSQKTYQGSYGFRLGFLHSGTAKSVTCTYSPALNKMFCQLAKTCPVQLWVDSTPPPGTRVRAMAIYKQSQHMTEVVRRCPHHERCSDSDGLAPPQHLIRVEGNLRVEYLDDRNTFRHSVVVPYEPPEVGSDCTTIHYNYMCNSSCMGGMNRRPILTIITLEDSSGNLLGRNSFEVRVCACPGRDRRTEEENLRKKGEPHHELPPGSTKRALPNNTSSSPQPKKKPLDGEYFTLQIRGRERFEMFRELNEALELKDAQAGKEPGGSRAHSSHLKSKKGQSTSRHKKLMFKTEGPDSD
Summary of the method: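 NCI-H358 cells pre-induced 24 h with 10 ng/ml doxycycline to express N-terminal eGFP-delta133p53alpha, then dosed 24 h at 37C without doxycycline; fixed, Hoechst-stained, GFP intensity by laser scanning cytometry, normalized to DMSO (0%) and 57.5 uM 5-azacytidine (100%).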

[2] = molecular target: Aldehyde dehydrogenase, mitochondrial (Homo sapiens) (UniProt P05091); assay: qHTS for Inhibitors of the Aldehyde Dehydrogenase Family (ALDH2) Primary screen (AID 2061308); further: nearly all actives have a fitted effect of over 55% in size
[3] = molecular target: Retinaldehyde dehydrogenase 3 (Homo sapiens) (UniProt P47895); assay: qHTS for Inhibitors of the Aldehyde Dehydrogenase Family (ALDH1A3) Confirmatory screens (AID 2061311); further: nearly all actives have a fitted effect of over 60% in size; further: potency means the concentration at half of the fitted maximal effect
[4] = molecular target: Aldehyde dehydrogenase 1A1 (Homo sapiens) (UniProt P00352); assay: qHTS for Inhibitors of the Aldehyde Dehydrogenase Family (ALDH1A1) Confirmatory screens (AID 2061316); further: nearly all actives have a fitted effect of over 65% in size; further: potency means the concentration at half of the fitted maximal effect
[5] = molecular target: Retinaldehyde dehydrogenase 3 (Homo sapiens) (UniProt P47895); assay: qHTS for Inhibitors of the Aldehyde Dehydrogenase Family (ALDH1A3) Validation screen (AID 2061312); further: nearly all actives have a fitted effect of over 45% in size; further: potency means the concentration at half of the fitted maximal effect
[6] = molecular target: Retinaldehyde dehydrogenase 3 (Homo sapiens) (UniProt P47895); assay: qHTS for Inhibitors of the Aldehyde Dehydrogenase Family (ALDH1A3) Primary screen (AID 2061315); further: potency means the concentration at half of the fitted maximal effect
[7] = molecular target: Retinal dehydrogenase 2 (Homo sapiens) (UniProt O94788); assay: qHTS for Inhibitors of the Aldehyde Dehydrogenase Family (ALDH1A2) Confirmation screens (AID 2061314); further: nearly all actives have a fitted effect of over 65% in size; further: potency means the concentration at half of the fitted maximal effect

Row | Structure (SMILES) | activation [1] | Potency [2] | Potency [3] | Potency [4] | Potency [5] | Potency [6] | Potency [7] | Potency [1]
1 | Cc1cc(N=Nc2ccc(S(=O)(=O)Nc3ccccn3)cc2)c(N)cc1O | -5% | inactive | 11.3 µM (active) | 11.3 µM (active) |  |  |  | 
2 | COc1cc2c(cc1OC)-c1[nH]nc(Nc3cccc(F)c3)c1C2 | 6.68% | inactive |  |  | inactive | inactive |  | 
3 | COc1cc(O[C@@H]2O[C@H](CO[C@H]3OC[C@](O)(CO)[C@H]3O)[C@@H](O)[C@H](O)[C@H]2O)cc(OC)c1O | -16.8% | inactive | 4.91 µM (active) | inactive |  | 2.82 µM (active) |  | 
4 | CC(=O)CC1CCC(C(C)C(=O)OCC(O)CO)O1 (stereo not drawn) | -0.763% | inactive | 4.49 µM (active) | 15.9 µM (active) |  | 15.8 µM (active) |  | 
5 | CC(=O)c1c(O)cc2cccc3c2c1CC(C)(O)O3 (stereo not drawn) | 6.11% | inactive | 12.7 µM (active) |  |  | inactive |  | 
6 | Cc1ccc(-c2cn3c4c(sc3n2)CCCC4)cc1 | 11% | inactive |  |  | 25.1 µM (active) |  |  | 
7 | CC1=CC2=C(C)C(=O)C(C)(O)C(O)C2CO1 (stereo not drawn) | -5.34% | inactive | 22.5 µM (active) | inactive |  |  |  | 
8 | COc1cc(OC)c(NC(=O)c2ccc(Cc3cc4c(cc3C)C(C)(C)CCC4(C)C)o2)c(OC)c1 | 10.5% | inactive | 4 µM (active) | 5.04 µM (active) |  |  | 5.65 µM (active) | 
9 | C=C1C(=O)O[C@@H]2C3C(=C(C)[C@@H](O)[C@@H](OC(=O)/C(=C/C)COC(C)=O)[C@@H]12)C(=O)[C@H]1O[C@@]31C (stereo partly drawn) |  | inactive | inactive | inactive |  | inactive | 0.98 µM (active) | 2.08 µM (active)
10 | CCC(=O)N1CCc2cc(OC)c(O)cc2C1 | -7.64% | inactive |  |  | 22.4 µM (active) |  |  | 
11 | COc1cc(Nc2nc3c(s2)CCCC3c2ccc(F)cc2)ccc1-n1cnc(C)c1 (stereo not drawn) | -13.4% | inactive |  |  | inactive | inactive |  | 
12 | COC(=O)[C@H](CC1C=NC=N1)NCC12CC3CC(CC(C3)C1)C2 (stereo partly drawn) | -8.11% | inactive |  |  | inactive |  |  | 
13 | CC(=O)O[C@]1(C(C)=O)CC[C@H]2[C@@H]3CCC4=CC(=O)CCC4=C3[C@@H](c3ccc(N(C)C)cc3)C[C@@]21C | -13.8% | inactive |  |  | inactive | inactive |  | 
14 | Cc1nnc(-c2ccc3occ(-c4ccc(S(C)=O)cc4)c3c2)o1 (stereo not drawn) | -20.5% | inactive | 0.631 µM (active) | inactive |  |  |  | 
15 | CC(C)c1cc2c(c(O)c1O)[C@@]13CCCC(C)(C)C1[C@@H](O)[C@@H]2OC3=O (stereo partly drawn) | -5.34% | inactive | 13.9 µM (active) |  |  | 4.47 µM (active) |  | 
16 | Cc1ccc(C)c(OCCn2cc(C(=O)O)c3ccccc32)c1 | 7.16% | inactive |  |  | inactive | inactive |  | 
17 | O=C(Nc1cc2cc[nH]c2cn1)c1ccccc1 | -10% | inactive |  |  | 39.8 µM (active) |  |  | 
18 | CC[C@H](NC(=O)c1c(O)c(-c2ccccc2)nc2ccccc12)c1ccccc1 | 2.86% | inactive | 3.57 µM (active) | 3.18 µM (active) |  |  | 1.27 µM (active) | 
19 | O=C(Nc1ccccc1)N1CCC(Cc2cnc3ccccc3c2)CC1 | 3.34% | inactive |  |  | inactive | inactive | inactive | 
20 | CNC(C)C(=O)NC(C(=O)N1CCCC1c1nc(C(=O)c2ccc(F)cc2)cs1)C1CCCCC1 (stereo not drawn) | 17.2% | inactive |  |  | inactive | inactive |  | 
21 | CNc1nc(NCc2ccc(NS(C)(=O)=O)cc2Cl)cc(-c2ccccn2)n1 | 7.64% | inactive |  |  | inactive | inactive |  | 
22 | COc1cc(O)c(C(=O)O)c(CCc2ccccc2)c1 | -15.3% | inactive | 12.7 µM (active) | 10.1 µM (active) |  |  |  | 
23 | Cc1ccc(CCCO)c(NCc2ccc3nc(NCCCN4CCOCC4)n(Cc4nc(C)ccc4O)c3c2)c1 | 14.3% | inactive |  |  | inactive | inactive |  | 
24 | COc1cc(-c2cn(C3CCc4c(F)cccc4N(CC(F)(F)F)C3=O)nn2)ccc1-n1cnc(C)c1 (stereo not drawn) | 6.68% | inactive |  |  | inactive | inactive |  | 
25 | CN1CCC(NC(=O)c2cc(-c3c(O)cc(O)cc3Oc3ccc([N+](=O)[O-])cc3)on2)CC1 | 5.25% | inactive |  |  | inactive | inactive |  | 
26 | O=C(Nc1nc2ccc([N+](=O)[O-])cc2s1)C1CCCCC1 | 17.2% | inactive |  |  | 3.98 µM (active) |  |  | 
27 | O=C(O)C1(c2ccc(-c3ccc(Cl)c(Cl)c3)c(F)c2)CC1 | -12.9% | inactive |  |  | 44.7 µM (active) |  |  | 
28 | COc1ccc(C2COc3cc(O)ccc3C2)c(O)c1 (stereo not drawn) | -12.2% | inactive | 17.9 µM (active) |  |  | 25.1 µM (active) |  | 
